Screening results deposited in PubChem by National Center for Advancing Translational Sciences (NCATS).
Rows were chosen to be rich in hits. Some 0.96% of all compounds tested hit in one or more screens of this group.
Rhodamine autofl: qHTS Assay for Spectroscopic Profiling in Rhodamine Spectral Region. Rhodamine-region fluorescence, 547/598 nm, Tris buffer; active compounds read high. max dye-equivalent concentration, M. hit rate 0.05% among 59,000; in the data active = max dye-equivalent concentration above about 11 nM; inconclusive = between about 1.1 nM and that limit
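qHTS spectral profiling of compounds without any target or enzyme present, in pH 8.0 Tris buffer; plates were read after a 15-minute room-temperature incubation using the rhodamine-region filter set.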
Fluorescein autfl: qHTS Assay for Spectroscopic Profiling in Fluorescein Spectral Region; AID 593, 2007; Compound autofluorescence, 480/540 nm, fluorescein-equivalent; active compounds read high; hit rate 0.91% among 59,000; max fluorescein-equivalent concentration, M; in the data active = max fluorescein-equivalent concentration above about 10 nM; inconclusive = between about 1.1 nM and that limit
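Normalized response (dye-equivalent concentration) derives from comparing each well's 540 nm emission, under 480 nm excitation, with plate-resident fluorescein standards. Compounds were held in 100 mM Tris, pH 8.0, for 15 min at room temperature.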
TexasRed autofl: qHTS Assay for Spectroscopic Profiling in Texas Red Spectral Region. AID 587, 2007. hit rate 0.06% among 59,000. Compound fluorescence, Texas Red channel, 547/618 nm; active compounds read high. max dye-equivalent concentration, M; in the data active = max dye-equivalent concentration above about 10 nM; inconclusive = between about 1.1 nM and that limit
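Texas Red-region profiling: compounds in 100 mM Tris pH 8.0 were read at 547/618 nm after 15 min at room temperature. Intensities were normalized against a six-point Texas Red standard series to give dye-equivalent concentration.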
Resorufin autofl: qHTS Assay for Spectroscopic Profiling in Resorufin Spectral Region; AID 588, 2007; Compound fluorescence, resorufin region 547/598 nm, buffer; active compounds read high; max dye-equivalent concentration, M; hit rate 0.04% among 59,000
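Compounds in 100 mM Tris buffer, pH 8.0, incubated 15 min at room temperature, then read with 547 nm excitation and 598 nm emission filters. Fluorescence was converted to dye-equivalent concentration using an on-plate six-point resorufin standard curve.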
A647 fluor: qHTS Assay for Spectroscopic Profiling in A647 Spectral Region | AID 592, 2007 | Compound fluorescence, A647 channel (570/671 nm), Tris buffer | 59,000 tested, under 10 active | max dye-equivalent concentration, M
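Tris 100 mM pH 8.0; cpd + A647 stds pin-transferred; 15 min RT; CCD imager, ex 570/em 671. Output = A647-equivalent conc. per cpd conc.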
A488 autofl: qHTS Assay for Spectroscopic Profiling in A488 Spectral Region | compound autofluorescence, A488 spectral region, dye equivalency; Compound Type: qHTS ECL - MLSMR | max dye equivalency, M | hit rate 0.1% among 59,000
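Intrinsic compound fluorescence is measured in 100 mM Tris buffer at pH 8.0 following 15 min incubation at room temperature. Intensities at 480 nm excitation/540 nm emission are calibrated to an on-plate A488 concentration series, giving dye-equivalent concentrations.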
Each line names hits and unclear results; the compound was inactive in the other large screens; ! = a repeat was not active. Unless noted, no rule for the calls is given here.

O=[n+]1c2c(n([O-])c3cc(F)ccc31)CCCC2	none
Cn1c(=O)cc(SCC(=O)Nc2ccccn2)c2ccccc21	none
CN1C=CC2=C(C#N)C(N)C(C#N)(C#N)C(c3ccccc3)C2C1 (centres undefined)	Fluorescein autfl 3.3e-08M, A488 autofl inconclusive
CNC(=O)c1cc2ccc(OC)cc2oc1=O	Fluorescein autfl 1.7e-08M
COCCn1c(=O)c(C)nc2cnc(Nc3cccc(OC)c3)nc21	none
CCN(CC)c1ccc2c(c1)oc(=O)c1c(Cl)cc(=O)oc12	Fluorescein autfl 4.8e-07M, A488 autofl 2.5e-08M
CCOC(=O)c1sc(N)c(C#N)c1CSc1nc2ccc(OCC)cc2[nH]1	none
CCCC1C2CN(C(C)C)CC=C2C(C#N)=C(N)C1(C#N)C#N (centres undefined)	Fluorescein autfl 5.1e-08M, TexasRed autofl inconclusive, A488 autofl inconclusive
O=C(COC(=O)c1cnccn1)Nc1ccc(Cl)cc1	Fluorescein autfl 1.1e-08M
CCN(CC)CCN1C(=O)c2cccc3cc(N)cc(c23)C1=O	Fluorescein autfl 3.9e-08M, A488 autofl inconclusive
CCCCCCOC(=O)CCn1[nH]c(=O)c2ccccc2c1=O	none
CC1CCc2cccc3c2N1c1cc(C#N)c(C#N)cc1O3 (centres undefined)	Fluorescein autfl 6.3e-08M, TexasRed autofl inconclusive, A488 autofl inconclusive
COC(=O)c1c[nH]n2c(=O)c(Cc3ccc(F)cc3Cl)c(C)nc12	TexasRed autofl inconclusive
COc1ccc(OC)c(S(=O)(=O)N(C)CC(=O)N2CCc3ccccc3C2)c1	none
CN(C)c1ccc(N=Cc2nc(-c3ccccc3)oc2O)cc1	Fluorescein autfl 4.5e-08M, A488 autofl inconclusive
CC(=O)S[C@H]1CC2=CC(=O)CC[C@@]2(C)[C@H]2CC[C@@]3(C)[C@H](CC[C@]34CCC(=O)O4)[C@@H]12	Rhodamine autofl inconclusive, Fluorescein autfl 4.9e-08M, TexasRed autofl 1e-08M, Resorufin autofl inconclusive, A488 autofl inconclusive
CCc1nnc(NC(=O)CCC(=O)N2CCN(C3CCCCC3)CC2)s1	TexasRed autofl inconclusive
CCOC(=O)c1c2c(n3ccccc13)C(=O)c1ccccc1C2=O	Fluorescein autfl inconclusive
O=S(=O)(Cc1ccccc1)N1CCc2ccccc21	Rhodamine autofl 2.1e-08M, Fluorescein autfl 3.4e-08M, TexasRed autofl 2e-08M, Resorufin autofl 1.6e-08M, A488 autofl inconclusive
CCN1CC=C2C(C1)C(c1ccc(Cl)s1)C(C#N)=C(N)C2(C#N)C#N (centres undefined)	Fluorescein autfl 8.6e-08M, A488 autofl inconclusive
COc1cccc2c1C(=O)c1c(O)c3c(c(O)c1C2=O)C[C@](O)(C(=O)CO)C[C@H]3O[C@@H]1C[C@H](N)[C@H](O)[C@H](C)O1	Rhodamine autofl 9.8e-08M, Fluorescein autfl 3e-07M, TexasRed autofl 9.5e-08M, Resorufin autofl 7.2e-08M, A488 autofl 1.3e-08M
C=CCn1c(/N=C/c2ccc(N(C)C)cc2)nc2ccccc21	Fluorescein autfl 2.1e-08M
CC(=O)c1c[nH]c2ccc(C)cc2c1=O	Fluorescein autfl inconclusive
CSc1ccc(C2C(C#N)=C(N)Oc3c2ccc(=O)c2c(C)oc(C)c32)cc1 (centres undefined)	Fluorescein autfl inconclusive
CCN1CC=C2C(C#N)=C(N)C(C#N)(C#N)[C@H](c3cccc(OC)c3OC)[C@H]2C1	Fluorescein autfl 9.6e-08M, A488 autofl inconclusive
Cn1cccc1C(=O)N1CCC2(CC1)CN(Cc1cc(C(F)(F)F)cc(C(F)(F)F)c1)C2	none
CCNc1ncc2nc(-c3ccccc3)c(=O)n(Cc3cccc(OC)c3)c2n1	none
O=C(Cn1ccccc1=O)c1cccs1	none
Cc1c(Nc2nc3ccccc3nc2NS(=O)(=O)c2ccccc2)c(=O)n(-c2ccccc2)n1C	none
CCOC(=O)c1oc2cc(O)ccc2c(=O)c1-c1csc(C)n1	Fluorescein autfl inconclusive
CCOC(=O)c1c(C)[nH]c(C)c1C(=O)Cn1nnc(-c2ccccc2C)n1	Fluorescein autfl 1e-08M
Cc1ccc(Cn2c(=N)c(C(=O)NCc3ccco3)cc3c(=O)n4ccccc4nc32)cc1	Fluorescein autfl inconclusive
O=[n+]1c2c(n([O-])c3cc(F)c(N4CCCC4)cc31)CCC2	Rhodamine autofl inconclusive, Fluorescein autfl 1.7e-07M, TexasRed autofl inconclusive, Resorufin autofl inconclusive, A488 autofl inconclusive
CCOC(=O)CSc1nnc(N)s1	Fluorescein autfl inconclusive, TexasRed autofl inconclusive
CCOc1ccc(N2C(=O)NC(Cc3c[nH]c4ccccc34)C2=O)cc1 (centres undefined)	none
COc1ccc(C(=O)Nc2nc(-c3cccs3)cs2)cc1	Fluorescein autfl inconclusive
CCSc1nnc(NC(=O)C2Cc3ccccc3CN2C(=O)c2ccco2)s1 (centres undefined)	Fluorescein autfl inconclusive
NC(=O)c1cc[n+](CC2=C(C(=O)O)N3C(=O)[C@@H](NC(=O)[C@H](c4ccccc4)S(=O)(=O)[O-])[C@@H]3SC2)cc1	Fluorescein autfl inconclusive, TexasRed autofl inconclusive
CC[C@@]1(O)C(=O)OCc2c1cc1n(c2=O)Cc2cc3c(CN(C)C)c(O)ccc3nc2-1	Fluorescein autfl 4.3e-07M, TexasRed autofl inconclusive, A488 autofl 2.1e-08M
COc1ccc(C(=O)N2CCC3(CC2)CN(C(=O)Nc2cccc(C#N)c2)C3)cc1	Fluorescein autfl 1.1e-08M
O=C1N=C(O)CN1/N=C\c1ccc(-c2ccc([N+](=O)[O-])cc2)o1	Fluorescein autfl 4.2e-08M!, TexasRed autofl inconclusive, A488 autofl inconclusive
O=c1c(-c2ccccc2)n[nH]c2ccccc12	none
COc1cccc(Nc2ncc3nc(-c4cn(C)c5ccccc45)c(=O)n(CCC#N)c3n2)c1	Fluorescein autfl 2.4e-08M
Cn1nc(-c2ccccc2)c2nc3ccccc3nc21	Fluorescein autfl 4.5e-07M, A488 autofl 2.7e-08M
CCOC(=O)N1CCN(Cc2nc3c(c(=O)n(C)c(=O)n3C)n2CCCc2ccccc2)CC1	Rhodamine autofl inconclusive, Fluorescein autfl 5.6e-08M, TexasRed autofl inconclusive, Resorufin autofl inconclusive, A488 autofl inconclusive
CC(=O)Nc1ccc(N=Cc2nc(-c3ccc(C)cc3)oc2O)cc1	Fluorescein autfl 1.6e-08M
O=C(NC1CCCC1)c1cnn2c(C(F)(F)F)cc(-c3ccc4c(c3)OCO4)nc12	Fluorescein autfl 4.6e-08M, A488 autofl inconclusive
CCOC(=O)c1cc2c(=O)n3ccccc3nc2n(Cc2ccccc2)c1=N	Fluorescein autfl 1.6e-07M, A488 autofl inconclusive
COc1cccc2cc(-c3nc(-c4cccs4)cs3)c(=O)oc12	Fluorescein autfl 2.4e-08M
COc1cc(OC)c(/C=C2/C(=O)Nc3ccccc32)c(OC)c1	Fluorescein autfl inconclusive
CC[C@@]12CCCN3CCc4c(n(c5ccccc45)C(=O)C1)[C@H]32	Fluorescein autfl 1.2e-08M!
